# Test results from PubChem BioAssay AID463173 (ICCB-Longwood Screening Facility, Harvard Medical School, 2010).
# Screen size: about 52,000 compounds; about 4,300 (8.3%) were called active. The full list was thinned out, with actives kept by preference. Values without a mark were called inactive. Rule as the data show it: active = survival mostly below about 52% (no sharp cut-off); inactive = mostly above about 56%.
# Tested on: DeltatarO mutant
# Assay: S. aureus survival, RN4220 and DeltatarO strains – OD600, teichoic acid synthesis inhibitors, primary screen (AID 463173)
# Settings: S. aureus RN4220 wild type/DeltatarO growth, OD600, 18 h, active compounds read low, screened at 18.75 µg/mL (by protocol)
row,Compound,survival
1,Cc1ccccc1NC(=S)N1CCC(NC(=O)C(C)(C)C)CC1,92%
2,COc1ccc(CNC(=O)C(C)Sc2nc(-c3ccccc3)cc(C(F)(F)F)n2)cc1 (centres undefined),165%
3,CCc1ccc(NC(=O)CSC2=Nc3ccccc3C3=NC(CCC(=O)NCc4ccccc4OC)C(=O)N23)cc1 (centres undefined),55%
4,CCC(C(=O)Nc1ccc(C)c(Cl)c1)n1c(=O)c(-c2ccccc2NC(C)=O)nc2ccccc21 (centres undefined),63%
5,Cc1ccc2cccc(NC(=O)c3ccc(-c4cc(Cl)ccc4Cl)o3)c2n1,71%
6,COc1ccc(-c2nc(SCC(=O)NC3CCCC3)c(-c3ccc(OC)cc3)[nH]2)cc1,71%
7,COC(=O)CSc1nnc(-c2cccc(O)c2)o1,82%
8,COc1cc(OC)c(N(C)C(=O)CSc2c3c(nc4ccc(Cl)cc24)CCCC3)cc1Cl,33% (active)
9,COC(=O)NCC(c1cccnc1)N1CCN(c2ccc(F)cc2)CC1 (centres undefined),83%
10,CCOC(=O)C1CCCN(C(=O)c2nn(-c3ccc(C)cc3)c(=O)c3c2c2ccccc2n3C)C1 (centres undefined),90%
11,CCOc1ccccc1NC(=O)Cn1c(=O)n(C(C)C)c(=O)c2oc3ccccc3c21,109%
12,CN(Cc1ccco1)S(=O)(=O)c1nnc(NC(=O)c2ccccc2)s1,23% (active)
13,O=C(NCc1ccc(F)cc1)c1c(O)nc2ccccn2c1=O,44% (active)
14,Cc1ccc(CN2c3ccccc3-c3nc(SCC(=O)Nc4c(C)cc(C)cc4C)ncc3S2(=O)=O)cc1,128%
15,CCOC(=O)c1c(S(=O)(=O)N2CCCC(C(=O)Nc3cccc(C#N)c3)C2)c(C)n(C)c1C (centres undefined),67%
16,COC(=O)c1c(NC(=O)CCCOc2ccccc2C)sc2c1CCC2,4% (active)
17,COc1nnc(-c2ccc(N3CCCCC3)c(NC(=O)c3ccc(C)cc3)c2)c2ccccc12,26% (active)
18,Cc1ccc(NC(=O)CN2C=NS(=O)(=O)c3ccccc32)c(C)c1,99%
19,CCOc1ccc(NC(=O)CSc2nnnn2C2CCCC2)cc1,68%
20,Cc1ccc2onc(CC(=O)N3CCN(c4ccccc4F)CC3)c2c1,71%
21,O=C(Nc1cccc(F)c1F)C1CCN(c2ncccn2)CC1,62%
22,COc1cccc(CNC(=O)CCn2nc(C)c3c(C)n(-c4ccccc4)nc3c2=O)c1,83%
23,CCc1cccc(CC)c1NC(=O)c1c(C)oc2ccc(O)c(CN3CCOCC3)c12,90%
24,COc1ccc(OC)c(NC(=O)c2c(NCc3cccs3)sc3c2CCCCC3)c1,67%

row,Compound,survival
1,CCC(Sc1nnc2c3ccccc3n(CC)c2n1)C(=O)Nc1ccc(NC(C)=O)cc1 (centres undefined),104%
2,CCOC(=O)C1CCN(C(=O)Cn2c(=O)oc3cc(S(=O)(=O)N4CCC(C)CC4)ccc32)CC1,133%
3,Clc1ccc(CN2CCc3nc(Nc4ccc5c(c4)OCCO5)ncc3C2)cc1,94%
4,Cn1ncc2nc(SCC(=O)Nc3ccc(Br)cc3F)n(Cc3ccccc3)c(=O)c21,29% (active)
5,CC(C)c1ccc(NC(=O)N2CCN(c3ccc(Cl)c(Cl)c3)CC2)cc1,87%
6,COc1cccc(NC(=O)CSc2cc(C)c3ccccc3n2)c1,72%
7,O=C(Nc1nnc(S(=O)(=O)N2CCCCC2)s1)c1ccccc1Br,61%
8,CCC(C)NC(=O)c1cc2c(Cl)nc3ccc(C)cc3c2s1 (centres undefined),65%
9,CC(NC1CCCC1)c1ccccc1 (centres undefined),84%
10,COc1ccc(C(=O)NCCSc2ccccn2)cc1,78%
11,CCOC(=O)c1c(-c2ccc(C)cc2)csc1NC(=O)c1cc(-c2ccc(C)c(F)c2)on1,55%
12,CCCCNc1nc2c(-c3cccc(C)c3)nnn2c2ccccc12,98%
13,Cc1ccc(C(=O)Nc2c(C(=O)Nc3ccc(C)c(C)c3)sc3nc(C)cc(C)c23)cc1,54%
14,CCn1c(NN)nc2sc3c(c2c1=O)CC(C)(C)OC3,104%
15,CCOc1ccc(NC(=O)Cn2c(=O)n(CCCCC(=O)NCc3ccc4c(c3)OCO4)c(=O)c3ccccc32)cc1,85%
16,O=C(NCc1ccccc1F)C(=O)NCC(c1cccs1)S(=O)(=O)c1cccs1 (centres undefined),83%
17,O=C(/C=C/c1cn(CC(O)CN2CCCCCC2)c2ccccc12)c1ccc(Br)cc1 (centres undefined),-3% (active)
18,CCn1cc(C(=O)N2CCN(c3ccc(F)cc3)CC2)c(=O)c2cc(S(=O)(=O)N(C)C3CCCCC3)ccc21,73%
19,Cc1ccc(NC(c2cccc(Cl)c2)c2nnc(-c3ccccc3)o2)cc1F (centres undefined),99%
20,COc1ccc(CNC(=O)C2CCN(C(=O)c3ccc(-n4ccc5ccccc54)s3)CC2)cc1,90%
21,Cc1nc2ccc(C(=O)N3CCN(Cc4ccccc4)CC3)cc2[nH]1,104%
22,Nc1ccc2nc(C(F)(F)F)[nH]c2c1,95%
23,Cc1nc(SCC(=O)Nc2nsc(-c3ccc(C(C)(C)C)cc3)n2)c2c3c(sc2n1)CCCC3,78%
24,Cc1ccc([N+](=O)[O-])c(Oc2ncnc3c2oc2ccccc23)c1,101%

row,Compound,survival
1,Cc1ccc(N2CCN(c3nc4ccc(C(=O)c5ccccc5)cc4n4cnnc34)CC2)c(C)c1,82%
2,O=C(c1cccn1-c1nnc(N2CCCC2)s1)N1CCN(c2ccc(Cl)cc2)CC1,63%
3,CCc1[nH]nc2c1C1(C(=O)N(CC)c3ccccc31)C(C#N)=C(N)O2 (centres undefined),78%
4,COc1ccc2c(C)cc(SCC(=O)Nc3nsc(-c4ccccc4C)n3)nc2c1,35% (active)
5,Cc1ccc(CSc2oc(-c3cccs3)nc2S(=O)(=O)c2ccccc2)cc1,65%
6,COc1ccc(CCNC(=O)Cn2c(-c3cccs3)cc3cc(F)ccc32)cc1OC,83%
7,CCN(CC)c1ccc(NC(=O)Cn2cc3c(n2)CCCC3)c(C)c1,121%
8,Cc1cccc(-c2nc3c4ccccc4nc(NCCc4ccccc4)n3n2)c1,7% (active)
9,CCCCN(C)C(=O)C1CCCN(c2ncnc3onc(C)c23)C1 (centres undefined),113%
10,O=C(Cn1ncc2c(Cl)cccc21)NCc1cccc(Cl)c1,110%
11,C/C(=N\NC(N)N)C1CCCCCCCCCCC1,0% (active)
12,O=C(c1ccc(Cl)cc1)N1CCCCC1CCN1CCOCC1 (centres undefined),104%
13,COc1ccc(-c2nc3ccccc3s2)cc1NC(=O)COc1cccc(C)c1,16% (active)
14,COc1ccc(CC2C(=O)Nc3ccc(Br)cc32)cc1OC (centres undefined),82%
15,CCc1cccc(NC(=O)C(Cc2ccccc2)NS(=O)(=O)c2cccs2)c1 (centres undefined),44% (active)
16,Cc1ccccc1CNC(=O)C(C)n1nc(C)n2c(cc3occc32)c1=O (centres undefined),68%
17,Fc1ccc(-c2ccc(CNCCSc3nnnn3-c3ccccc3)o2)cc1Cl,39% (active)
18,Cc1cccc(C(=O)N2CCc3cc(CNS(=O)(=O)c4cccs4)ccc32)c1,74%
19,CCCCN(Cc1ccccc1)C(=O)CN(C)S(=O)(=O)c1ccc2c(c1)c(=O)n(C)c(=O)n2C,128%
20,Cc1ccc2nc(N3CCN(c4cccc(Cl)c4)CC3)c3nnnn3c2c1,88%
21,CCOc1ccc(NC(=O)c2cnn3c2NC(c2ccccc2)=CC3c2cccc(OC)c2OC)cc1 (centres undefined),62%
22,Cc1ccc(CN2CCc3nc(N4CCN(c5ncccn5)CC4)ncc3C2)cc1,117%
23,COC(=O)c1ccc(Cl)cc1NC(=O)N(Cc1ccc(OC)cc1)C1CCN(C(C)=O)CC1,-5% (active)
24,COc1ccc(/C=C/C(=O)Nc2ccc(Cl)c(Cl)c2)cc1,66%

row,Compound,survival
1,COc1ccc(-c2nc3sc(CCNC(=O)C(=O)Nc4ccc(OC)c(OC)c4)c(C)n3n2)cc1,84%
2,CCOC(=O)N1CCc2c(sc3c2c(=O)n(Cc2ccccc2)c(=O)n3CC(=O)Nc2ccc(C)cc2C)C1,71%
3,CCN(CCCNC(=O)CN1N=C(c2ccccc2)CCC1=O)c1cccc(C)c1,124%
4,COc1cccc(NC(=O)CSc2nc3ccccc3nc2N2CCOCC2)c1,54%
5,COc1ccc(-c2cc(C(F)(F)F)nc(SCC(=O)N(C)Cc3ccccc3)n2)cc1OC,33% (active)
6,Cc1ccc(-n2c(C)cc(/C=C3\SC(=O)NC3=O)c2C)cc1,95%
7,COc1cc(Cl)c(C)cc1NC(=O)c1cnc(N2CCCCC2)c2ccccc12,115%
8,CCc1ccc(C(=O)CC2(O)C(=O)N(CCc3ccccc3)c3ccc(Br)cc32)cc1 (centres undefined),52%
9,Cc1ccccc1Nc1nn2c(=O)c3ccc(C(=O)NCc4cccs4)cc3nc2s1,72%
10,Cc1[nH]c2ccccc2c1Cc1nnc(SCC(N)=O)n1Cc1ccco1,99%
11,COc1cc(OC)cc(C(=O)Nc2cc(-c3nc4ccccc4[nH]3)ccc2C)c1,44% (active)
12,COc1ccc(N(CC(=O)Nc2cc(OC)cc(OC)c2)S(=O)(=O)c2c(C)noc2C)cc1,45% (active)
13,COc1ccc(NC(=O)NC2COc3ccccc3C2)cc1Cl (centres undefined),57%
14,CC(C)(C)OC(=O)N1CCC(c2c(C(=O)Nc3ccc4c(c3)OCCO4)cnn2-c2ccccc2)CC1,96%
15,CC(=O)c1cccc(NC(=O)c2nc(-c3ccccc3)n(-c3cccc(C)c3)n2)c1,64%
16,COc1ccc(C(=O)COC(=O)CCCC(=O)Nc2cc(C(F)(F)F)ccc2Cl)cc1,53%
17,COc1cccc(C(C(=O)NCc2ccccc2)N(C(=O)Cn2nnc3ccccc32)c2cccc(C(C)=O)c2)c1 (centres undefined),44% (active)
18,Fc1ccc(F)c(Nc2c3c(nc4ccc(Cl)cc24)CCC3)c1,-18% (active)
19,O=C(NCc1ccccc1)c1ccc2oc(=O)n(Cc3ccccc3)c2c1,72%
20,Cc1cccc(N2CCN(C(=O)c3cc(S(=O)(=O)N4CCC(C)CC4)cn3C)CC2)c1C,58%
21,Cc1cccc(C)c1NC(=O)CSc1nc2ncccc2o1,79%
22,CN(C)c1ccc(CNC(=O)CN(C)S(=O)(=O)c2ccc3c(c2)c(=O)n(C)c(=O)n3C)cc1,97%
